High-throughput results deposited in PubChem by University of Kansas High Throughput Screening Laboratory.
The entries come from a sample that favours hits as a whole.
mHTT CaM bind – mutant huntingtin-calmodulin interaction inhibitors – biochemical, AlphaScreen, primary screen; inhibition, % at 15 µM; AlphaScreen His-mHTT/GST-CaM binding, luminescence; AID 1671202, 2021; 190,000 tested, 3.6% active; P42858;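 also: 0% = both proteins with DMSO and 100% = one protein alone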
Pf apPOL block – Pf-apPOL inhibitors, biochemical, fluorescence; Plasmodium falciparum apicoplast DNA polymerase (apPOL); Recombinant Pf-apPOL, molecular beacon fluorescence, 1.5 h; inhibition, % at 10 µM; 210,000 tested, 0.25% active
Numbers without * were called inactive; i = inactive; . = not tested or not shown. Rule as the data show it: active = inhibition above about 50%; inactive = the rest.

SMILES | mHTT CaM bind | Pf apPOL block
Cc1cc(C)c2nc(C)cc(Nc3ccc(C(=O)O)cc3)c2c1 | 3 | -14
N#CC1=C(N)N(c2ccc(F)cc2)C2=C(C(=O)CCC2)C1c1ccc(Br)s1 (stereo not drawn) | 86* | 1
COc1ccc(/C=C2\SC(=Nc3cc(C)cc(C)c3)NC2=O)cc1 | 19 | -1
O=C1CSC(c2cc3c(cc2[N+](=O)[O-])OCO3)N1c1ccc(Br)cc1 (stereo not drawn) | 10 | -3
Cc1ccc(CC(=O)Nc2nnc(C3CC(=O)N(c4ccc(F)cc4)C3)o2)cc1 (stereo not drawn) | 0 | -8
COCCCNC(=O)C1(C)CCC(=O)N1c1ccc(C(C)C)cc1 (stereo not drawn) | -11 | -1
Cc1cc(N2CCCCC2)nc2ccc(NC(=O)Cn3nc([N+](=O)[O-])c(Cl)c3C)cc12 | 41 | 2
COC(=O)C(C#N)=C(NC(=O)c1ccccc1)SC | . | -4
Fc1ccc(C2Nc3ccc(OC(F)(F)F)cc3C3C=CCC32)cc1 (stereo not drawn) | 37 | .
O=C(c1csc2c1CCCC2)N1CCc2ccccc21 | -1 | -3
O=S(=O)(Nc1ccc(Nc2ccccc2)cc1)c1ccccc1 | 88* | -2
CCc1ccc(C2C(C#N)=C(SCC(=O)c3ccc([N+](=O)[O-])cc3)NC(C)=C2C(C)=O)cc1 (stereo not drawn) | 60* | 2
COc1ccc(OC)c(CNC(=O)CCc2cn(Cc3ccccc3)c3ccccc23)c1 | -12 | -14
O=C(NCC(c1cccs1)N1CCc2ccccc21)c1ccccc1[N+](=O)[O-] (stereo not drawn) | 34 | -3
CC1(C(=O)NCc2ccc(F)cc2)CCCN(S(=O)(=O)c2ccc(F)c(Cl)c2)C1 (stereo not drawn) | 95* | 0
COc1cc(/C=C2\C(=O)ON=C2C)cc(Br)c1OCc1ccc(C)cc1 | 70* | 14
O=C(c1cc2c(s1)CCC(C(=O)N1CCN(c3ccccc3)CC1)C2)N1CCOCC1 (stereo not drawn) | -1 | -5
Cn1c(=O)c(-c2ccc(C(=O)NC3CC3)cc2)nc2cccnc21 | -8 | -2
CCOc1ccccc1C1C(C#N)=C(C)NC2=C1C(=O)CC(c1ccc(Cl)cc1)C2 (stereo not drawn) | 52* | 1
Cc1cccc(NC(c2ccccn2)c2ccc3ccc(C)nc3c2O)n1 (stereo not drawn) | 99* | -3
CCN1CC2=C(OC(N)=C(C#N)C2c2cccs2)/C(=C/c2cccs2)C1 (stereo not drawn) | 60* | .
C(=Nc1cc(-c2ccccc2)nn1-c1ccccc1)c1cccnc1 | 50* | 0
Cc1cc(C2CCCN2Cc2ccccc2F)on1 (stereo not drawn) | 2 | 10
COc1ccc(CN(CCC2(C(C)C)CCOC(C)(C)C2)C(C)=O)cc1OC (stereo not drawn) | 15 | 0
COc1ccc(C2C3=C(CCCC3=O)Nc3nc(-c4ccc(N(C)C)cc4)nn32)cc1OC (stereo not drawn) | 80* | 2
SMILES | mHTT CaM bind | Pf apPOL block
CC(=O)C(N=Nc1ccc(C(F)(F)F)cc1)=C(O)c1ccccc1 | . | -2
NS(=O)(=O)c1ccc(NC(NC(=O)c2ccc([N+](=O)[O-])cc2)C(Cl)(Cl)Cl)cc1 (stereo not drawn) | 15 | -10
O=C(NCC(c1cccc2ccccc12)N1CCCC1)C(=O)Nc1ccncc1 (stereo not drawn) | 25 | -5
Cc1cccc(N2CCN(Cc3ccc(-c4ccccc4[N+](=O)[O-])o3)CC2)c1C | 59* | 3
CC1=C(C(=O)Nc2ccccc2)C(c2ccc(OCc3ccccc3)cc2)n2nnnc2N1 (stereo not drawn) | 62* | -5
O=C(Nc1ccccc1-c1nc2ccccc2s1)c1cccs1 | -19 | 0
CN(C)c1cc(C(=O)NCc2ccccc2)nc2ccnn12 | -36 | 0
COc1cccc(-c2noc(C3CCCN3C(=O)Nc3ccc(OC)c(Cl)c3)n2)c1 (stereo not drawn) | -1 | 0
O=C(CC1CCN(S(=O)(=O)c2cccs2)CC1)N1CCOCC1 | -3 | 3
Cc1cccc(C(=O)N2CCC3(CC2)NC(=O)N(Cc2ccccc2Cl)C3=O)c1 | 5 | -2
COc1ccc(NC(=O)C2CCCN(c3nnc4ccc(Cl)cn34)C2)c(OC)c1 (stereo not drawn) | 27 | -6
Cc1cc(N2CCCCC2)c(F)cc1[N+](=O)[O-] | 0 | 1
Cc1ccc(COc2ccc3c(=O)c(-c4ccccc4)coc3c2)cc1 | 0 | -5
CC1CCN(Cc2cc(=O)[nH]c(C(C)C)n2)CC1 | -6 | -4
CC(=O)N1CCCC(c2ccnc(Nc3ccc(F)cc3)n2)C1 (stereo not drawn) | 15 | -8
CC(=O)Nc1ccccc1NC(=O)c1ccccc1[N+](=O)[O-] | 60* | 1
CCOC(=O)Cc1ccc(NC(=O)N2CCC3(CC2)Nc2ccccc2-n2cccc23)cc1 | 76* | 4
O=C(NC1CC1)c1n[nH]c2c1CN(C(=O)c1ccc(C(F)(F)F)cc1)CC2 | 2 | 0
CCCCC(=O)Nc1c2c(nn1-c1ccc(OC)cc1)CS(=O)C2 (stereo not drawn) | 2 | -4
Cc1ccc(S(=O)(=O)Nc2ccc(Nc3ccc(-n4cccn4)nn3)cc2)c(C)c1 | 100* | -2
COc1ccccc1NC(=O)N1CC2CN(S(=O)(=O)c3ccc(C)cc3)CC(C1)O2 | -4 | -4
Nc1nc2n(n1)C(c1ccc(Cl)cc1)CC(c1ccccc1)N2 (stereo not drawn) | 8 | -7
CCCC(C)NC(=O)c1cccc(I)c1 (stereo not drawn) | -24 | -6
